# In PubChem BioAssay AID1159580 (chemical genetic matrix, 2015):
# Screen size: about 5,500 compounds; about 2,000 (36%) were called active. Inconclusive results (about 18%) are left out. Some of the results follow. Values without a mark were called inactive. Rule as the data show it: active = normalized growth mostly below about 0.91 (no sharp cut-off); inconclusive = no clear call, values can overlap the other calls; inactive = mostly above about 0.92.
# Assay: chemical genetic growth profiling, strain panel (AID 1159580);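 also: tested at 20 µM; growth read once vehicle control cultures reached saturation at 30 °C; 1 = growth at the plate median or of vehicle wells; lower values mean less growth of the strain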
# Details: S. cerevisiae deletion strains, growth OD
# [1] = locus YDL101C, strain DUN1, stronger effect = lower value
# [2] = locus YHR030C, strain SLT2, stronger effect = lower value
# [3] = locus YAL013W, strain DEP1, stronger effect = lower value
# [4] = locus YBR229C, strain ROT2, stronger effect = lower value
# [5] = locus YDL134C, strain PPH21, stronger effect = lower value
# [6] = locus YDR150W, strain NUM1, stronger effect = lower value
# [7] = locus YEL061C, strain CIN8, stronger effect = lower value
# [8] = locus YGR078C, strain PAC10, stronger effect = lower value
# [9] = locus YGR229C, strain SMI1, stronger effect = lower value
# [10] = locus YHR087W, strain rtc3, stronger effect = lower value
# [11] = locus YJL187C, strain SWE1, stronger effect = lower value
# [12] = locus YJR043C, strain POL32, stronger effect = lower value
# [13] = locus YJR075W, strain HOC1, stronger effect = lower value
# [14] = locus YKL190W, strain CNB1, stronger effect = lower value
# [15] = locus YLR039C, strain RIC1, stronger effect = lower value
# [16] = locus YLR058C, strain SHM2 (second series), stronger effect = lower value
# [17] = locus YLR085C, strain ARP6, stronger effect = lower value
# [18] = locus YLR262C, strain YPT6, stronger effect = lower value
# [19] = locus YML094W, strain GIM5, stronger effect = lower value
# [20] = locus YMR219W, strain ESC1, stronger effect = lower value
# [21] = locus YMR263W, strain SAP30, stronger effect = lower value
# [22] = locus YNL153C, strain GIM3, stronger effect = lower value
# [23] = locus YNL298W, strain CLA4 (second series), stronger effect = lower value
# [24] = locus YNL322C, strain KRE1, stronger effect = lower value
# [25] = locus YNR030W, strain Alg12, stronger effect = lower value
# [26] = locus YOL006C, strain TOP1, stronger effect = lower value
# [27] = locus YPL055C, strain LGE1, stronger effect = lower value
# [28] = locus YPL241C, strain CIN2, stronger effect = lower value
# [29] = locus YPR135W, strain CTF4, stronger effect = lower value
structure (smiles),measurement,setting,value
O=C(CO/N=C\c1ccc(Cl)cc1Cl)NNC(=S)Nc1cc(Cl)ccc1Cl,normalized growth,"locus YAR019C, strain CDC15, stronger effect = lower value",1
same,normalized growth,"locus YBL105C, strain PKC1, stronger effect = lower value",0.992
same,normalized growth,"locus YBR135W, strain CKS1, stronger effect = lower value",1
same,normalized growth,"locus YBR136W, strain MEC1, stronger effect = lower value",1.01
same,normalized growth,"locus YBR160W, strain CDC28, stronger effect = lower value",1
same,normalized growth,"locus YDL017W, strain CDC7, stronger effect = lower value",1
same,normalized growth,"locus YDL028C, strain MPS1, stronger effect = lower value",1
same,normalized growth,[1],0.978
same,normalized growth,"locus YDL108W, strain KIN28, stronger effect = lower value",1.01
same,normalized growth,"locus YDL132W, strain cdc53, stronger effect = lower value",1
same,normalized growth,"locus YDL214C, strain PRR2, stronger effect = lower value",0.999
same,normalized growth,"locus YDR052C, strain DBF4, stronger effect = lower value",1
same,normalized growth,"locus YDR054C, strain cdc34, stronger effect = lower value",0.994
same,normalized growth,"locus YDR226W, strain ADK1, stronger effect = lower value",0.994
same,normalized growth,"locus YDR477W, strain SNF1, stronger effect = lower value",0.983
same,normalized growth,"locus YER123W, strain YCK3, stronger effect = lower value",0.996
same,normalized growth,"locus YER133W, strain GLC7, stronger effect = lower value",0.983
same,normalized growth,"locus YFL009W, strain cdc4, stronger effect = lower value",0.996
same,normalized growth,"locus YFL029C, strain CAK1, stronger effect = lower value",1.01
same,normalized growth,"locus YFR003C, strain YPI1, stronger effect = lower value",0.997
same,normalized growth,"locus YFR019W, strain FAB1, stronger effect = lower value",1
same,normalized growth,"locus YFR028C, strain CDC14, stronger effect = lower value",0.994
same,normalized growth,"locus YGR040W, strain KSS1, stronger effect = lower value",0.984
same,normalized growth,"locus YGR052W, strain FMP48, stronger effect = lower value",1.02
same,normalized growth,"locus YGR092W, strain DBF2, stronger effect = lower value",0.961
same,normalized growth,[2],1.01
same,normalized growth,"locus YHR079C, strain IRE1, stronger effect = lower value",0.966
same,normalized growth,"locus YHR082C, strain KSP1, stronger effect = lower value",1.14
same,normalized growth,"locus YHR205W, strain SCH9, stronger effect = lower value",0.98
same,normalized growth,"locus YIL147C, strain SLN1, stronger effect = lower value",1
same,normalized growth,"locus YJL095W, strain BCK1, stronger effect = lower value",0.928
same,normalized growth,"locus YJL128C, strain PBS2, stronger effect = lower value",0.992
same,normalized growth,"locus YJL157C, strain FAR1, stronger effect = lower value",0.989
same,normalized growth,"locus YJR016C, strain ILV3, stronger effect = lower value",1
same,normalized growth,"locus YJR066W, strain TOR1 (second series), stronger effect = lower value",0.948
same,normalized growth,"locus YJR066W, strain TOR1, stronger effect = lower value",1.15
same,normalized growth,"locus YKL048C, strain ELM1, stronger effect = lower value",1
same,normalized growth,"locus YKL067W, strain YNK1, stronger effect = lower value",1.03
same,normalized growth,"locus YKL101W, strain HSL1, stronger effect = lower value",1
same,normalized growth,"locus YKL193C, strain SDS22, stronger effect = lower value",1
same,normalized growth,"locus YKL203C, strain TOR2, stronger effect = lower value",1.06
same,normalized growth,"locus YLR113W, strain HOG1, stronger effect = lower value",1.01
same,normalized growth,"locus YLR133W, strain CKI1, stronger effect = lower value",1.02
same,normalized growth,"locus YLR403W, strain SFP1, stronger effect = lower value",0.97
same,normalized growth,"locus YML070W, strain DAK1, stronger effect = lower value",0.995
same,normalized growth,"locus YMR001C, strain CDC5, stronger effect = lower value",1
same,normalized growth,"locus YMR205C, strain PFK2 (second series), stronger effect = lower value",1.01
same,normalized growth,"locus YMR277W, strain FCP1, stronger effect = lower value",1
same,normalized growth,"locus YNL006W, strain LST8, stronger effect = lower value",0.99
same,normalized growth,"locus YNL020C, strain ARK1, stronger effect = lower value",1.01
same,normalized growth,"locus YNL161W, strain CBK1, stronger effect = lower value",0.996
same,normalized growth,"locus YNL183C, strain NPR1, stronger effect = lower value",1.09
same,normalized growth,"locus YNL207W, strain RIO2, stronger effect = lower value",1.01
same,normalized growth,"locus YNL222W, strain SSU72, stronger effect = lower value",0.993
same,normalized growth,"locus YNL307C, strain MCK1 (second series), stronger effect = lower value",0.999
same,normalized growth,"locus YOL078W, strain AVO1, stronger effect = lower value",1
same,normalized growth,"locus YOL136C, strain PFK27, stronger effect = lower value",1.01
same,normalized growth,"locus YOR061W, strain CKA2, stronger effect = lower value",1.02
same,normalized growth,"locus YOR119C, strain RIO1, stronger effect = lower value",1.05
same,normalized growth,"locus YOR231W, strain MKK1, stronger effect = lower value",1.05
same,normalized growth,"locus YOR329C, strain SCD5, stronger effect = lower value",1.01
same,normalized growth,"locus YPL031C, strain PHO85, stronger effect = lower value",0.995
same,normalized growth,"locus YPL153C, strain RAD53, stronger effect = lower value",0.99
same,normalized growth,"locus YPL204W, strain HRR25, stronger effect = lower value",0.991
same,normalized growth,"locus YPL209C, strain IPL1, stronger effect = lower value",1
same,normalized growth,"locus YPL256C, strain CLN2, stronger effect = lower value",1.02
same,normalized growth,"locus YPR025C, strain CCL1, stronger effect = lower value",0.997
same,normalized growth,"locus YPR106W, strain ISR1, stronger effect = lower value",0.992
same,normalized growth,"locus YPR111W, strain DBF20, stronger effect = lower value",0.997
same,normalized growth,"strain NNK1, stronger effect = lower value",0.997
same,normalized growth,"strain TSCII, stronger effect = lower value",0.997
Cc1ccc(Cl)cc1NC(=S)NCCO,normalized growth,[3],1.01
same,normalized growth,[4],1.01
same,normalized growth,[1],1.01
same,normalized growth,[5],0.996
same,normalized growth,[6],1
same,normalized growth,[7],1.02
same,normalized growth,[8],1.02
same,normalized growth,[9],0.999
same,normalized growth,[2],1.02
same,normalized growth,[10],1.01
same,normalized growth,[11],1.01
same,normalized growth,[12],0.993
same,normalized growth,[13],0.992
same,normalized growth,[14],1
same,normalized growth,[15],1.02
same,normalized growth,[16],1.01
same,normalized growth,[17],1
same,normalized growth,[18],1.01
same,normalized growth,[19],1.05
same,normalized growth,[20],1
same,normalized growth,[21],0.989
same,normalized growth,"locus YMR307W, strain GAS1, stronger effect = lower value",0.95
same,normalized growth,"locus YNL128W, strain TEP1, stronger effect = lower value",1.02
same,normalized growth,[22],1.01
same,normalized growth,[23],1.03
same,normalized growth,[24],1
same,normalized growth,[25],0.96
same,normalized growth,[26],1.03
same,normalized growth,[27],1.02
same,normalized growth,[28],1
same,normalized growth,[29],1.11
S=C(NCCCn1ccnc1)Nc1cc(Cl)ccc1Cl,normalized growth,[3],1.02
same,normalized growth,[4],0.987
same,normalized growth,"locus YCL061C, strain MRC1, stronger effect = lower value",0.979
same,normalized growth,[1],0.963
same,normalized growth,[5],0.868 (active)
same,normalized growth,[6],1.01
same,normalized growth,[7],1.02
same,normalized growth,[8],0.982
same,normalized growth,[9],0.994
same,normalized growth,[2],0.745
same,normalized growth,[10],1.04
same,normalized growth,[11],1.01
same,normalized growth,[12],1
same,normalized growth,[13],0.979
same,normalized growth,[14],0.994
same,normalized growth,[15],0.973
same,normalized growth,[16],1.02
same,normalized growth,[17],0.839
same,normalized growth,[18],1.05
same,normalized growth,[19],1.01
same,normalized growth,[20],1
same,normalized growth,[21],1.01
same,normalized growth,[22],0.987
same,normalized growth,[23],0.971
same,normalized growth,[24],0.992
same,normalized growth,[25],1.01
same,normalized growth,[26],0.938
same,normalized growth,[27],1
same,normalized growth,[28],0.983
same,normalized growth,[29],0.754
